According to PubChem BioAssay AID588591 (National Center for Advancing Translational Sciences (NCATS), 2011):
Hit rate of the full screen: of about 390,000 compounds, about 4,700 (1.2%) were called active. Where a call stands in place of a potency, no number is given. Inconclusive results (about 4%) are left out. Calls follow the shape of the dose curve; as a rule, active = well fitted inhibition curve with a large enough effect; inconclusive = small, poorly fitted or top-dose-only effect, or another doubt; inactive = no such curve, though single readings can be large or run the other way. The sample as a whole holds a higher share of actives than the screen did.
Potency is read from the fitted curve at half-maximal effect.

The compounds below were run against DNA polymerase eta (Homo sapiens) (UniProt Q9Y253) (assay: qHTS for Inhibitors of Polymerase Eta). Conditions: recombinant Pol eta, fluorescent DNA replication assay; series mostly up to 114 µM.
Sequence of DNA polymerase eta (Homo sapiens) (Q9Y253 whole entry, looked up): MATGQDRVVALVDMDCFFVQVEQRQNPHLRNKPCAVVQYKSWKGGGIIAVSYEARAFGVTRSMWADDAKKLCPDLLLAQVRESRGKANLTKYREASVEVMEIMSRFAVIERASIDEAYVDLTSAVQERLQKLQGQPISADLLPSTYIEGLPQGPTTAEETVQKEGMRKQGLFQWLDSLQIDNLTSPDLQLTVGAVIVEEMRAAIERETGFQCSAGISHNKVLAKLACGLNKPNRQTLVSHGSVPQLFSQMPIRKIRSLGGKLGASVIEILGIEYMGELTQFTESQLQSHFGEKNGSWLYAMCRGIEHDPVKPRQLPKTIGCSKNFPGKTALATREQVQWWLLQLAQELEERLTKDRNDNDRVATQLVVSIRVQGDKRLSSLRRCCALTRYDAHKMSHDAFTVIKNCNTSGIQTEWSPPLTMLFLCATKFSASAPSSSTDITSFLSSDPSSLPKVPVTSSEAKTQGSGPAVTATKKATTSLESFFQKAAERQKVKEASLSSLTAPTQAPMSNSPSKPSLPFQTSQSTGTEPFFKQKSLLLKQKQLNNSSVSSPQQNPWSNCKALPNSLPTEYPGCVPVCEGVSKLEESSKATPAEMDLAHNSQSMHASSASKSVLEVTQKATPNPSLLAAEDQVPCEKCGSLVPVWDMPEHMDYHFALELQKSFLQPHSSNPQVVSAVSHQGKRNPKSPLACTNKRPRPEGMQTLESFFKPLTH
In short: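 Pol eta at 10 nM preincubated with compounds 15 min at room temperature; reaction started with fluorescent substrate (50 nM final) and read kinetically at 0 and 10 min.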
For `COc1ccc(N(CC(=O)NCCc2ccc(Cl)cc2)S(=O)(=O)c2c(C)nn(C)c2C)cc1`, the Potency was “inactive”. With `COC(=O)c1ccc(COc2ccc(/C=C/C(=O)c3ccc(OC)c(CSCC(=O)O)c3)cc2OC)cc1` the Potency was 20 µM (active). With `CN(Cc1ccccc1)C(=O)c1cn(C)c2ccc(S(=O)(=O)N3CCCCC3)cc2c1=O` the Potency was “inactive”. `CCN(CC)c1ccc(NS(=O)(=O)c2cc(-c3cc(C)no3)ccc2C)c(C)c1` was tested, and the Potency was “inactive”. For `CCN(CC)S(=O)(=O)c1ccc(C(=O)N=c2sc3cccc(OC)c3n2C)cc1`, the Potency was “inactive”. In the case of `Cc1ccc(C)c2c1cc(C)c1nnc(SCC(=O)Nc3cccc(C(=O)O)c3)n12`, the Potency was “inactive”. For `CC(=O)Nc1ccc(NC(=O)c2cc3sccc3n2Cc2ccc(F)cc2)cc1`, the Potency was “inactive”. With `CCN(C(=O)COC(=O)/C=C/c1nc2ccccc2s1)C1CCS(=O)(=O)C1` (stereo not given) the Potency was “inactive”. `CCc1nn(CC(=O)N2CCN(CC)CC2)c(=O)c2cccn12` was tested, and the Potency was “inactive”. With `Cc1cccc(NC(c2cccc(F)c2)c2ccc3ccc(C)nc3c2O)n1` (stereo not given) the Potency was “inactive”. For `CC(=O)c1ccccc1OCc1ccc(C(=O)c2ccccc2)cc1`, the Potency was “inactive”. In the case of `N#Cc1ccc(/C=C2\CCn3c2nc2cc(C(=O)O)ccc2c3=O)cc1`, the Potency was “inactive”. For `Cc1cc(C(=O)N/N=C/c2ccc(O)c([N+](=O)[O-])c2)c(C)n1-c1ccc(F)cc1`, the Potency was 8.91 µM (active). `COc1ccc(-c2ccc(=O)n(CC(=O)Nc3ccc(Br)cc3F)n2)cc1` was tested, and the Potency was “inactive”. In the case of `COc1cc(Cl)c(NC(=O)CC(C)S(=O)(=O)c2cc3c(cc2C)NC(=O)CO3)c(OC)c1` (stereo not given), the Potency was “inactive”. For `O=c1nc2s/c(=C\c3ccco3)c(=O)n2nc1Cc1ccccc1`, the Potency was 17.8 µM (active). `Cc1cc(C)c2nc(-c3ccco3)cc(C(=O)O)c2c1` was tested, and the Potency was 22.4 µM (active). `CCN(CC)CCOc1ccc2c(c1)C(=NNC(=O)c1ccccn1)c1cc(OCCN(CC)CC)ccc1-2` was tested, and the Potency was 22.4 µM (active). For `COc1ccccc1NC(=O)COC(=O)Cc1ccc(S(=O)(=O)N2CCCCC2)s1`, the Potency was “inactive”. In the case of `O=C(CSc1oc(-c2ccco2)nc1S(=O)(=O)c1ccc(Cl)cc1)c1ccccc1`, the Potency was “inactive”. With `COc1ccc(NC(=O)c2sc3nc[nH]c(=O)c3c2C)cc1` the Potency was “inactive”. In the case of `CCc1ccccc1NC(=O)Cc1ccc(NC(=O)N2CCCCc3ccccc32)cc1`, the Potency was “inactive”. For `Cc1cc(-c2n[nH]c(=S)n2-c2ccc(C)c(C)c2)no1`, the Potency was “inactive”. In the case of `Cc1cccc(NC(=O)C2CC(=O)OC23CCCC3)c1` (stereo not given), the Potency was 25.1 µM (active). In the case of `CCOc1ccc(N(CC)S(=O)(=O)N2CCCC(C(=O)NCc3ccc(Cl)cc3)C2)cc1` (stereo not given), the Potency was “inactive”. For `CC1CCCN(c2csc3ccc(F)cc3c2=O)C1` (stereo not given), the Potency was “inactive”. In the case of `Cc1cc(/C=N/Nc2ccc([N+](=O)[O-])cn2)c(C)n1-c1cccc(C(=O)O)c1`, the Potency was 22.4 µM (active). `CC(=O)c1ccc(S(=O)(=O)Nc2ccc(-c3ccc4nncn4n3)cc2)cc1` was tested, and the Potency was 20 µM (active). In the case of `Cc1nc2ccn(Cc3cccnc3)c(=O)c2cc1C(=O)N1CCN(c2ccccc2F)CC1`, the Potency was “inactive”. In the case of `COc1ccccc1-c1nnc(C2CCN(C(=O)c3ccc(Cl)cc3)CC2)o1`, the Potency was “inactive”. With `COc1ccc(Br)cc1CNC(=O)c1cc(=O)[nH]c2ccc(S(=O)(=O)N3CCCC3)cc12` the Potency was “inactive”. In the case of `COC(=O)c1ccc(NC(=O)c2cnn(-c3ccc(Cl)cc3)c2C2CCN(C(=O)OC(C)(C)C)CC2)cc1`, the Potency was “inactive”. For `Cc1cccc(-c2nc(SCc3ccc(Br)cc3)n3[nH]c(=O)cc3n2)c1`, the Potency was “inactive”. With `CCc1nnc(NC(=O)CSc2nnc(COc3ccc(C#N)cc3)n2-c2ccccc2)s1` the Potency was “inactive”. `Cc1cccc(C)c1-n1ncc(C(=O)NCCCN2CCCCC2)c1C1CCN(C(=O)OC(C)(C)C)CC1` was tested, and the Potency was “inactive”. For `Cc1ccc(C(=O)O)cc1-c1ccc(/C=C2\SC(=O)N(CC(=O)Nc3ccc4c(c3)OCO4)C2=O)o1`, the Potency was 4.47 µM (active). In the case of `CC1=C(C(=O)OCc2ccc(C)cc2)C(c2ccccc2Cl)CC(=O)N1` (stereo not given), the Potency was “inactive”. With `Cc1ccc(Cl)cc1NC(=O)C(C)n1nnc2sc(-c3ccccc3)cc2c1=O` (stereo not given) the Potency was “inactive”. In the case of `CC(C)c1ccc(Nc2nnc(SCC(=O)c3nnc(-c4ccccc4)o3)s2)cc1`, the Potency was 15.8 µM (active). With `O=C(CCC(=O)N1CC2CCCN2c2ccccc21)NCc1ccccc1Cl` (stereo not given) the Potency was “inactive”. In the case of `COc1ccc(OCCCC(=O)Nc2nnc(C3CCCO3)s2)cc1` (stereo not given), the Potency was “inactive”. For `COc1ccccc1C(=O)NC(=O)COC(=O)c1ccco1`, the Potency was “inactive”. `Cc1nc2nc(SCC(=O)NCc3ccco3)nn2c(C)c1Cc1ccccc1` was tested, and the Potency was 44.7 µM (active). For `Cc1ccc(C)c(CNC(=O)c2cc3ccccn3n2)c1`, the Potency was “inactive”. `Cc1csc2nc(COC(=O)c3ccc(NC(=O)COc4ccccc4F)cc3)cc(=O)n12` was tested, and the Potency was “inactive”. For `COc1ccc(CCNC(=O)c2cnc3sc(N4CCCCCC4)nn3c2=O)cc1OC`, the Potency was “inactive”. With `Clc1ccccc1CSc1nncn2c1cc1occc12` the Potency was “inactive”. With `N#Cc1c(-c2ccccc2)nc(SCc2cccc(C(F)(F)F)c2)[nH]c1=O` the Potency was 89.1 µM (active). In the case of `O=C1/C(=C/c2cccs2)SC(=S)N1C1CCS(=O)(=O)C1` (stereo not given), the Potency was “inactive”. `Cc1cccc(NC(=O)CSc2nc3c(c(=O)[nH]2)CCCC3)c1C` was tested, and the Potency was “inactive”. For `CCOC(=O)c1ccc(NC(=O)C2CCN(S(=O)(=O)c3ccc4c(c3)CCCC(=O)N4)CC2)cc1`, the Potency was “inactive”. For `COc1cc(/C=C2/C(=O)NN(c3cccc(Cl)c3)C2=O)cc(Br)c1O`, the Potency was 89.1 µM (active). In the case of `COc1ccc(C)cc1NC(=O)c1[nH]c(C)c(C(C)=O)c1C`, the Potency was “inactive”. In the case of `Cc1cc(C)c2oc(C(=O)Nc3ccc(S(=O)(=O)N(C)c4ccccc4)cc3)cc(=O)c2c1`, the Potency was “inactive”. For `Oc1ccccc1-c1nc(/C=C/c2ccc(F)cc2)no1`, the Potency was “inactive”. For `O=C(O)C1=C[C@H](c2cccs2)C[C@H](OCCCCO)O1`, the Potency was “inactive”. For `COc1ccc(CCNC(=O)CCCn2c(=O)c3ccccc3n(Cc3ccc(C)cc3)c2=O)cc1OC`, the Potency was “inactive”. For `Cc1cc(C(=O)CC#N)c(C)n1-c1c(C)n(C)n(-c2ccccc2)c1=O`, the Potency was “inactive”. For `COC(=O)c1ccc(NC(=O)c2cccc3c2C(=O)N(C2CCCCC2)C3)cc1`, the Potency was “inactive”. `CCOC(=O)c1ccc(NC(=O)CCS(=O)(=O)c2ccc3c(c2)oc(=O)n3C)cc1` was tested, and the Potency was “inactive”.
